Source: PubChem BioAssay (several laboratories)
This is a sample that favours compounds with a hit; in the whole collection about 1.7% have one here.
Y pestis TopoI – blocks Yersinia pestis topoisomerase I activity; AID 504884; Y. pestis Topo-I cleavage product accumulation, plate reader; activity, % at 10 µM; 360,000 compounds, 0.064% hits; in the data active = activity above about 50%, passing the limit was not always enough
PrPC surface inh – inhibitors of human cell surface prion protein PrPC | P04156 | TR-FRET read-out | inhibition, % at 13.8 µM | 370,000 compounds, 0.43% hits | AID 720596; in the data active = inhibition above about 24%; also: 0% = median of the test wells and 100% = reference compound wells
BJeLR lethal – BJeLR cell viability loss; AID 1554; inhibition, % (test concentration not listed); 300,000 compounds, 0.17% hits; BJeLR (HRASV12) viability, CellTiter-Glo ATP luminescence, 48 h; in the data active = inhibition above about 50%
SSB-PriA inh – blocks PriA binding to SSB C-terminal tail | 430,000 compounds, 0.6% hits | AlphaScreen SSBct-PriA binding, biotinylated peptide | inhibition, % at 33 µM | AID 1272365; in the data active = inhibition mostly above about 37%, no sharp cut-off; inactive = mostly below about 20%;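 also: plate controls were negative control peptide for no effect and reference peptide for full effect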
PrP UTR inh – suppresses PrP 5' UTR mRNA reporter expression. inhibition, % (test concentration not listed). AID 488862. 340,000 compounds, 0.35% hits. cell-based PrP 5' UTR mRNA reporter, plate reader; in the data active = inhibition above about 52%; also: 0 = median of the neutral control wells
PfHsp40 yeast – compounds rescuing yeast from Plasmodium falciparum HSP40 toxicity | S. cerevisiae expressing PfHsp40, growth rescue, ATP luminescence | growth rescue, % at 12.5 µM | 340,000 compounds, 0.68% hits | AID 504582; in the data active = growth rescue above about 28%, passing the limit was not always enough;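 also: yeast W303a lacking pdr1 and pdr3 grown in galactose medium; growth measured after three days at 30 °C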
PrP 5UTR single – prion 5' UTR mRNA inhibition, cherry-pick retest; inhibition, % at 2.5 µM; 1,100 compounds, 48% hits; AID 504592; shares compounds with PrP UTR inh; cell-based prion protein 5' UTR reporter, plate reader; in the data active = inhibition above about 54%
* hit, by the source's call.

Results for O=C(NCC(c1cccnc1)N1CCN(c2ccc(F)cc2)CC1)C1CCCCC1 (stereo not given) ?
Y pestis TopoI: -4.1; PrPC surface inh: -1.1; BJeLR lethal: 3.7; SSB-PriA inh: -0.8; PrP UTR inh: 69.5*; PfHsp40 yeast: 69.8*; PrP 5UTR single: -13.2

What do the screens show for `CC(=O)c1sc2[nH]c(=S)[nH]c(=O)c2c1C`?
SSB-PriA inh: 7.0

What do the screens show for `CCOCCCNC(=S)NC1CC2CCC(C1)N2Cc1ccccc1` (stereo not given)?
Y pestis TopoI: 6.4; PrPC surface inh: -15.8; BJeLR lethal: 6.7; SSB-PriA inh: -22.6; PrP UTR inh: -38.4; PfHsp40 yeast: 1.9

What do the screens show for `COc1ccc(C(=O)NCc2nnc(SC)n2Cc2ccccc2)cc1`?
Y pestis TopoI: -2.8; PrPC surface inh: 5.0; BJeLR lethal: -2.6; SSB-PriA inh: 4.8; PrP UTR inh: 54.1*; PfHsp40 yeast: 0.9; PrP 5UTR single: 7.9

How did COc1ccc(NC(=O)C(=O)NCC(c2ccco2)N2CCc3ccccc32)cc1 (stereo not given) do in these assays?
Y pestis TopoI: -3.7; BJeLR lethal: 26.2; SSB-PriA inh: -10.2; PrP UTR inh: 53.0*; PfHsp40 yeast: 0.0; PrP 5UTR single: 79.9*

How did COc1cc(O)c(C(=O)O)c(-c2cc(O)c(O)cc2C)c1 do in these assays?
Y pestis TopoI: 2.9; PrPC surface inh: 8.4; BJeLR lethal: -10.7; SSB-PriA inh: -12.5; PrP UTR inh: 68.3*; PfHsp40 yeast: 1.5; PrP 5UTR single: -16.2

What do the screens show for `COc1ccc(CCNc2ccc3nnc(CCNC(=O)c4ccc(C)cc4)n3n2)cc1OC`?
SSB-PriA inh: -4.0

What do the screens show for `Cc1ccc(/C=N/Nc2ccc(C(=O)O)cc2)s1`?
Y pestis TopoI: 3.0; PrPC surface inh: -3.3; BJeLR lethal: 31.6; PrP UTR inh: 63.3*; PfHsp40 yeast: 123.1*; PrP 5UTR single: 53.5*

What do the screens show for `Cc1ccc(C(=O)Nc2ccccc2C(=O)N2CCC(Cc3ccccc3)CC2)cc1`?
SSB-PriA inh: -9.0

What do the screens show for `Cc1c(C(=O)OCc2ccccc2F)nnn1-c1ccc(Cl)cc1`?
SSB-PriA inh: -10.0

How did O=C(Cn1c(=O)nc(-c2ccccc2)c2ccccc21)Nc1ccc(Cl)cc1C(F)(F)F do in these assays?
SSB-PriA inh: -4.0

Results for CCSc1n[nH]c(=S)s1 ?
Y pestis TopoI: -11.6; PrPC surface inh: -4.4; BJeLR lethal: 0.9; SSB-PriA inh: -22.2; PrP UTR inh: 76.6*; PfHsp40 yeast: 0.6; PrP 5UTR single: -3.5

What do the screens show for `O=C(CN1CCC(c2nc3ccccc3[nH]2)CC1)N1CCc2ccccc21`?
SSB-PriA inh: -3.0

How did Cc1nnsc1C(=O)NCCOc1cccc2cccnc12 do in these assays?
SSB-PriA inh: -13.0

How did O=C(CSc1nccn1-c1ccccc1)N1CCc2ccccc21 do in these assays?
Y pestis TopoI: -4.7; PrPC surface inh: 6.1; BJeLR lethal: -10.5; SSB-PriA inh: 7.1; PrP UTR inh: 9.9; PfHsp40 yeast: 1.3

What do the screens show for `CC1CCc2nc(NC(=O)c3ccco3)sc2C1` (stereo not given)?
Y pestis TopoI: 4.0; PrPC surface inh: 1.1; BJeLR lethal: 2.3; SSB-PriA inh: 14.4; PrP UTR inh: 57.5*; PfHsp40 yeast: -0.4; PrP 5UTR single: 53.6*

Results for COc1ccc(N/C=C/C(=O)c2cc(OC)c(OC)c(OC)c2)cc1 ?
Y pestis TopoI: -4.2; PrPC surface inh: 4.8; BJeLR lethal: 53.0*; SSB-PriA inh: -5.2; PrP UTR inh: 71.0*; PfHsp40 yeast: 1.0; PrP 5UTR single: 89.2*

What do the screens show for `O=C(NC[C@]1(O)CCOc2ccccc21)C(=O)NC1CC1`?
SSB-PriA inh: -8.0

Results for Cc1cccc(CSC(=N)N)c1 ?
Y pestis TopoI: -0.6; PrPC surface inh: 0.3; BJeLR lethal: 4.4; SSB-PriA inh: -7.8; PrP UTR inh: 52.5*; PfHsp40 yeast: 0.6; PrP 5UTR single: 3.2
